Source: PubChem BioAssay
Casp6 inh – inhibitors of human caspase-6. purified caspase-6, Z-VEID-R110 cleavage fluorescence. hit rate 0.53% among 350,000. P55212. inhibition, % at 12.5 µM. AID 686996;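 active means mean inhibition across replicates at least about 35%, with every replicate also reaching that limit, limit read from the data; inconclusive means only one of the two criteria met; inactive means neither criterion met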;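 further: 0% = median of neutral control wells and 100% = no fluorescence left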
Target sequence (P55212 24-179 limits assumed): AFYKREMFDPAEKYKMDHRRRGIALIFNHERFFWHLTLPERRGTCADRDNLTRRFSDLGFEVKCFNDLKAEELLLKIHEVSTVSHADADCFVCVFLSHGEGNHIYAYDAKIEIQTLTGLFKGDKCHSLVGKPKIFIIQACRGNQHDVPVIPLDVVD
Target sequence (P55212 194-293 limits assumed): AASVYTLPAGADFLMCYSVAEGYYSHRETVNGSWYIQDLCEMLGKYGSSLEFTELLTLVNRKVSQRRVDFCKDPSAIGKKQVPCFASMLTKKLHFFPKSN
AF4-AF9 inh – blocks AF4 peptide binding to human AF9; P42568; AlphaScreen, biotin-AF4 peptide binding to FLAG-AF9; inhibition, % at 10 µM; hit rate 0.47% among 350,000;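 active means every replicate reaching a set inhibition limit, whatever the replicate mean, cut at about 25% in these data; inconclusive means mean inhibition reaches that limit but some replicates miss it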;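 further: 0% = plate neutral control median and 100% = total signal loss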
N-glyco inh – N-linked glycosylation inhibition; D54 ERlucT glycosylation luciferase reporter, 24 h; percent of 100 nM tunicamycin response; reporter increase, % at 12.5 µM; hit rate 0.23% among 360,000; AID 588692;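 active means mean luciferase reporter signal, scaled so untreated is 0 and the glycosylation-blocking control 100, at or above a set limit in every replicate; inconclusive means mean reaches the limit but not every replicate does; inactive means mean below the limit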;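 further: luciferase carries N-glycosylation sites so blocking glycosylation raises the light; 0% = median of neutral control wells and 100% = median of 100 nM tunicamycin wells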
RAD54 branch – RAD54 (human) branch migration inhibition; Q92698; RAD54 Holliday junction branch migration, FAM/BHQ fluorescence; inhibition, % at 10.4 µM; hit rate 0.14% among 360,000;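 active means mean normalized replicate activity at least 40 and at least half of replicates scoring 40 or more; inconclusive means only one of the two criteria met; inactive means mean below 40 and under half of replicates reaching 40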;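 further: 0% = median of neutral control wells and 100% = median of positive control wells; inhibitors cause a drop in the FAM fluorescence signal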
RAD52 anneal inh – blocks human RAD52 DNA annealing; hit rate 0.46% among 360,000; recombinant RAD52 DNA annealing, FRET fluorescence; P43351; inhibition, % at 18.7 µM; AID 651710;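 active means every replicate showing at least 50% inhibition; inconclusive means mean inhibition at least 50% but not in every replicate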
Starred values were filed as active, the others as inactive; i = inactive; u = inconclusive; x = no result shown. A selection: hits, their analogues and other compounds. The true share with any hit is near 1.2%.

SMILES	Casp6 inh	AF4-AF9 inh	N-glyco inh	RAD54 branch	RAD52 anneal inh
N#Cc1cccc(-c2ccc([C@H]3[C@@H](CO)N4CCCCN(C(=O)Cc5ccccc5)C[C@H]34)cc2)c1	1	0	x	6	-43
CN1CN(c2ccccc2)C2(CCN(CCCSc3ccccc3NC(=O)/C=C/c3ccccc3)CC2)C1=O	3	12	30*	x	-8
COC(=O)[C@@H]1[C@@H](CO)[C@@H]2Cn3c(ccc(-c4ccccc4)c3=O)[C@H]1N2CCc1ccccc1	2	-1	x	-6	10
O=C1c2ccccc2-c2cc3ccccc3cc21	3	0	0	x	-9
CN1CCN(Cc2nc3ccccc3n2C)CC1	x	x	0	3	x
COc1ccc(-c2ccc3c(c2)CN(c2cccc(Cl)c2)Cc2cnnn2-3)cc1	x	-1	0	-2	-10
O=C1C=C(N2CC2)c2ccccc2C1=O	97*	0	4	4	-31
O=[N+]([O-])c1ccc(N2CCCCCC2)c2ncccc12	x	27*	0	x	-11
CCc1ccc(N2C(=O)NC(=O)/C(=C\C=C\c3ccco3)C2=O)cc1	54*	-12	46*	-38	i
Cn1c(NN=O)nc2ccccc21	36*	12	-5	x	-6
O=C(O)c1ccc2c(c1)C1C(Cl)C(Sc3ccccc3[N+](=O)[O-])CC1C(c1cccc([N+](=O)[O-])c1)N2 (stereo not drawn)	x	x	0	1	x
O=C(NCC1=C(c2ccc3ccccc3c2)C[C@@H]2CC[C@H]1N2Cc1ccco1)c1ccc([N+](=O)[O-])cc1	-2	28*	-6	0	46
COC(=O)[C@@H]1[C@@H](CO)[C@@H]2Cn3c(ccc(-c4cccc(F)c4)c3=O)[C@H]1N2Cc1cccnc1	-3	3	x	-11	-8
CCCCN1C(=O)/C(=C\c2ccco2)C(=O)N(CCc2ccccc2)C1=O	x	x	2	-8	x
COC(=O)[C@@H]1[C@@H](CO)[C@@H]2Cn3c(ccc(/C=C/c4ccccc4)c3=O)[C@H]1N2C(=O)C1CCC1	2	-12	x	-2	10
CN(C)CC#Cc1ccc([C@@H]2[C@@H](CO)N3CCCCN(C(=O)Cc4ccccn4)C[C@H]23)cc1	1	11	x	-11	61*
Oc1ccc(CCN2CCCCC2)cc1	1	4	-3	-2	-82
O=C(NCCN1CCC2(CC1)C(=O)NCN2c1ccccc1)c1cccc2c1-c1ccccc1C2=O	-24	3	x	x	-12
C#CCOc1ccc2c(c1)c(C(C)=O)c(C)n2Cc1ccccc1	0	2	-2	0	-15
Cc1ccc(-c2cc(-c3ccc(C)cc3)[n+](-c3ccccc3)c(-c3ccc(C)cc3)c2)cc1	x	x	-2	38	x
O=C(Cc1cccnc1)N1CCCCN2[C@H](CO)[C@H](c3ccc(C#CC4CC4)cc3)[C@@H]2C1	-1	0	x	-12	20
Cc1cccc(S(=O)(=O)N2[C@@H]3c4ccc(-c5cccc(F)c5)c(=O)n4C[C@H]2[C@H](CO)[C@H]3C(=O)O)c1	x	x	x	-7	-11
O=C(Cc1cccs1)N1Cc2ccccc2-n2nncc2C1	41*	-5	-2	8	-24
CN(C)[C@@H]1C(=O)C(C(N)=O)=C(O)[C@@]2(O)C(=O)C3=C(O)c4c(O)cccc4[C@@](C)(O)C3[C@H](O)C12 (stereo partly drawn)	45*	-8	3	-22	-14
COC(=O)[C@@H]1[C@@H](CO)[C@@H]2Cn3c(ccc(C4=CCCCC4)c3=O)[C@H]1N2Cc1cccnc1	-2	-6	x	-1	5
SMILES	Casp6 inh	AF4-AF9 inh	N-glyco inh	RAD54 branch	RAD52 anneal inh
Cc1cc(C)cc(N2C(=O)NC(=O)/C(=C\C=C\c3ccco3)C2=O)c1	28	12	56*	x	-78
CCCCN1C(=O)/C(=C/C=C/c2ccco2)C(=O)NC1=S	78*	-8	3	-16	i
O=C1NC(=O)N(Cc2ccc(F)cc2)C(=O)/C1=C\C=C\c1ccco1	23	0	u	-42	-151
CC=Cc1ccc2n(c1=O)C[C@H]1[C@H](CO)[C@@H](C(=O)N(C)C)[C@@H]2N1C (mixture of isomers)	57*	0	x	-1	-2
O=C(NCC1=C(c2ccc3ccccc3c2)C[C@@H]2CC[C@H]1N2Cc1ccco1)c1ccncc1	-2	10	-2	6	-6
Cn1cccc1/C=C1/C(=O)NC(=S)N(Cc2ccc(F)cc2)C1=O	35*	11	1	2	-26
COC12CCC3(CC1C(C)(O)C(C)(C)C)[C@H]1Cc4ccc(O)c5c4[C@@]3(CCN1CC1CC1)C2O5 (stereo partly drawn)	4	x	59*	-6	3
O=C(O)[C@H]1[C@H](CO)[C@H]2Cn3c(ccc(C4=CCCCC4)c3=O)[C@@H]1N2C(=O)Cc1ccccn1	3	2	x	-1	9
N#Cc1cccc(-c2ccc([C@@H]3[C@H]4CN(C(=O)Cc5ccncc5)CCCCN4[C@H]3CO)cc2)c1	4	-5	x	-4	-28
CN1CC(C(=O)c2ccc(Cl)cc2)C(c2ccc(N(C)C)cc2)C1 (stereo not drawn)	-3	40*	-7	x	-9
CN(C)[C@@H]1C(=O)C(C(N)=O)=C(O)[C@@]2(O)C(=O)C3=C(O)c4c(O)ccc(Cl)c4[C@@](C)(O)C3C[C@@H]12 (stereo partly drawn)	44*	2	-8	3	-6
C[N+](C)(C)Cc1ccccc1	76*	-2	1	1	-12
O=C1NC(=O)C(=Cc2ccc(SC3CCCCC3)o2)C(=O)N1	67*	-2	8	x	-53
Fc1ccc(C(OCCN2CCN(CCCc3ccccc3)CC2)c2ccc(F)cc2)cc1	4	29*	-14	-6	25
NN=C1C(Cl)=C(Cl)C(Cl)=C1Cl	97*	1	-1	x	-4
COC(=O)[C@@H]1C[C@H]1[C@@H](NP(=O)(c1ccccc1)c1ccccc1)c1ccccc1	-2	x	32*	4	5
O=C(Cc1ccccc1)N1C[C@@H]2[C@H](c3ccccc31)[C@H](CO)N2Cc1ccccc1	1	0	x	0	-8
CN(C)CC#Cc1ccc([C@@H]2[C@H](CO)N3CCCCN(C(=O)Cc4ccccn4)C[C@@H]23)cc1	2	-3	x	0	13
Clc1cccc(N2Cc3cc(-c4ccccc4)ccc3-n3nncc3C2)c1	7	1	40*	-2	-9
CCCN1[C@@H]2Cn3c(ccc(-c4ccc(F)cc4)c3=O)[C@H]1[C@@H](C(=O)OC)[C@@H]2CO	0	0	x	4	53*
O=C(O)c1cccc2c1NC(c1cccc([N+](=O)[O-])c1)C1CC(Sc3ccccc3[N+](=O)[O-])C(Cl)C21 (stereo not drawn)	54*	27*	-1	x	-15
O=C(Cc1ccccn1)N1CCCCN2[C@H](C1)[C@@H](c1ccc(C#Cc3ccccc3)cc1)[C@@H]2CO	-3	-12	x	-6	-38
